Experimental findings from publication PMC3218832 are described below.

Common to all, as to assay: protein binding microarray; high values mean tight binding
What all share (conditions): dsDNA, one strand shown

For test [1], the target named is RELARELA (p65 homodimer) (Homo sapiens, UniProt Q04206 1-307).
For test [2], the target named is p50p50 homodimer (Homo sapiens, UniProt P19838 7-356).
Test [3] has as its target T1, p52p52 homodimer (Homo sapiens, UniProt Q00653 4-332).
T1 sequence: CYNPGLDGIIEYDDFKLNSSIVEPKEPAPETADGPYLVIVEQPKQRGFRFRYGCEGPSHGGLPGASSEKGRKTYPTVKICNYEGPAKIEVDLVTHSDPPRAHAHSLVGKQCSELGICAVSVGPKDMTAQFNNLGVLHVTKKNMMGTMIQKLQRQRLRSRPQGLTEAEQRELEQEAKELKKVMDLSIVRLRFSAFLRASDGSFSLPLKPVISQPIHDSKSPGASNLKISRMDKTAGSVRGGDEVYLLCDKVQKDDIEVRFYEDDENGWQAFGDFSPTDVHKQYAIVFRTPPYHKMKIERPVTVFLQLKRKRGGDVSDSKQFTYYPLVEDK

Test [4] addresses RELA (p65) subunit of heterodimer;p50 subunit (Homo sapiens;Homo sapiens, UniProt Q04206;P19838 1-307;7-356).
Test [5] has as its target RELA (p65) subunit of heterodimer;p52 subunit (Homo sapiens;Homo sapiens, UniProt Q04206;Q00653 1-307;4-332).
Test [6] concerns the target RELB subunit;p50 subunit (Homo sapiens;Homo sapiens, UniProt Q01201;P19838 120-401;7-356).
For test [7], the target named is T2, RELB subunit;p52 subunit (Homo sapiens;Homo sapiens, UniProt Q01201;Q00653 120-401;4-332).
T2 sequence 1: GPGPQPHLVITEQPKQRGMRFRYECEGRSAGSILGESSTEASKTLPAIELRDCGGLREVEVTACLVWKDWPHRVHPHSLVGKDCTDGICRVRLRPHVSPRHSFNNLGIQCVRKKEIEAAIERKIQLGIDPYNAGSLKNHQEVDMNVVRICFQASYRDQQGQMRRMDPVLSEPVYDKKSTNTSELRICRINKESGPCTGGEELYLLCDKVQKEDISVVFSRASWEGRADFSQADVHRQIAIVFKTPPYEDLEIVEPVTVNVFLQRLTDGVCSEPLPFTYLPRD
T2 sequence 2: T1 sequence

For test [8], the target named is C-Rel subunit;p50 subunit (Homo sapiens;Homo sapiens, UniProt Q04864;P19838 1-285;7-356).
Test [9] has as its target T3, C-Rel subunit;p52 subunit (Homo sapiens;Homo sapiens, UniProt Q04864;Q00653 1-285;4-332).
T3 sequence 1: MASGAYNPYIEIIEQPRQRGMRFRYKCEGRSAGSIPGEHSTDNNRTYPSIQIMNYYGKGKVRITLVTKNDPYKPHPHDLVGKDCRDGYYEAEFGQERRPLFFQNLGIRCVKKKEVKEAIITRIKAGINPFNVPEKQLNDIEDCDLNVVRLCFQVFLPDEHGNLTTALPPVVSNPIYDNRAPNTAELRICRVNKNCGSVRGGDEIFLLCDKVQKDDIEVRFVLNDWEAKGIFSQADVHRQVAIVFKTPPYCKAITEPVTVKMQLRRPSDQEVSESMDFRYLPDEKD
T3 sequence 2: T1 sequence

Chain of p50p50 homodimer (P19838 7-356): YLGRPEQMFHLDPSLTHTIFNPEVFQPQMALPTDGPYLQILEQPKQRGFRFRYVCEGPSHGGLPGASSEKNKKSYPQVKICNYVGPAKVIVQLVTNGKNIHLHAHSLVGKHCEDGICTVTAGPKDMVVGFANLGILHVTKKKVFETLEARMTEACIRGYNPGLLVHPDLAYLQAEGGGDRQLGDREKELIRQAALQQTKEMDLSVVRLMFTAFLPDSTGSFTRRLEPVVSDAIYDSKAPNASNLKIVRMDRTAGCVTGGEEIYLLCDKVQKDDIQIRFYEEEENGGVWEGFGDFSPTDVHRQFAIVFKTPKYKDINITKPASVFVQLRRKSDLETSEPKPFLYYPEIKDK
Chain of RELARELA (p65 homodimer) (Q04206 1-307): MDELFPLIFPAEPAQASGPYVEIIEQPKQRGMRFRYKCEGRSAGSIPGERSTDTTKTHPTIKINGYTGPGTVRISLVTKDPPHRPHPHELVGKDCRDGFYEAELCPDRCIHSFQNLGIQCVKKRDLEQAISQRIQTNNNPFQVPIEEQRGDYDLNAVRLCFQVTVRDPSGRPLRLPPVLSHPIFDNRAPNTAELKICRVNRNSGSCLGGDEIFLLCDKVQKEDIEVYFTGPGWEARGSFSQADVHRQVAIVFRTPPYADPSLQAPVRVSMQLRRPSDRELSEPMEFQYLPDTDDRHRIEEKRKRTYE
Chain of RELA (p65) subunit of heterodimer;p50 subunit (Q04206 1-307, chain 1 of 2): as the sequence (Q04206 1-307) above
Chain of RELA (p65) subunit of heterodimer;p50 subunit (P19838 7-356, chain 2 of 2): as the sequence (P19838 7-356) above

Regarding GGATAGTCCCT, the binding signal came to 1 z-score in test [1]; 1.18 z-score in test [2]; 1.57 z-score in test [3]; 1.47 z-score in [4]; 1.43 z-score in [5]; 0.994 z-score in test [6]. Moreover, the results for the binding signal in test [7], in [8] and in test [9] were 1.65 z-score, 1.15 z-score and 1.82 z-score, respectively.
With AGAAGGGTCCC, the binding signal in [1] was -0.591 z-score; in test [2], -0.215 z-score; in test [3], 0.0384 z-score; in [4] it was -0.173 z-score; in test [5], -0.123 z-score; in [6], -0.00663 z-score. For the same sequence, the binding signal in test [7] is -0.0866 z-score; in [8] it was -0.405 z-score; in test [9] it was -0.315 z-score.
For CAATATTTCCC, the binding signal in [1] is 2.26 z-score; in [2], 1.03 z-score; in [3] it was 0.706 z-score; in test [4] it was 1.27 z-score; in test [5] it was 1.06 z-score; in test [6], 0.775 z-score. Moreover, the binding signal was determined as 0.965 z-score in [7], 1.45 z-score in test [8] and 1.08 z-score in [9].
GGAGGTACCCT: the binding signal in test [1] was -0.125 z-score; in [2], 0.0465 z-score; in test [3] it was -0.0665 z-score; in [4], 0.0938 z-score; in [5], 0.0265 z-score; in [6] it was 0.0938 z-score. Besides, the binding signal in test [7] is -0.25 z-score; in test [8], -0.0429 z-score; in test [9], 0.0544 z-score.
For CAGAGATTCCT, the binding signal was 0.143 z-score in [1]; -1.43 z-score in [2]; -0.492 z-score in test [3]; -0.806 z-score in [4]; -0.992 z-score in test [5]; -1.16 z-score in [6]. For the same sequence, the binding signal is -1 z-score in [7], -0.64 z-score in [8] and -0.606 z-score in test [9].
For the sequence CGGTGGATCCC, the binding signal was 0.0568 z-score in test [1]; 0.42 z-score in test [2]; 2.32 z-score in test [3]; 0.748 z-score in [4]; 1.33 z-score in [5]; 0.911 z-score in test [6]. Besides, the binding signal in test [7] was found to be 1.38 z-score; in [8] it was 0.293 z-score; in [9] it was 1.43 z-score.
AAGGTCCCCCC: the binding signal in test [1] is -0.0871 z-score; in test [2], 1.12 z-score; in test [3] it was 0.844 z-score; in [4], 1.52 z-score; in test [5], 1.1 z-score; in test [6], 1.51 z-score. Besides, the binding signal was 1.74 z-score in test [7], 1.34 z-score in test [8] and 0.964 z-score in test [9].
Consider GAATTGTCCCC, for which the binding signal in [1] stood at 1.03 z-score; in test [2], 1.37 z-score; in [3], 1.34 z-score; in test [4], 1.38 z-score; in test [5] it was 1.18 z-score; in test [6] it was 1.38 z-score. Also, the binding signal in test [7] came out at 1.61 z-score; in test [8], 1.27 z-score; in [9] it was 0.963 z-score.
Consider CAGTGCATCCT, for which the binding signal is -0.475 z-score in test [1]; -2.12 z-score in test [2]; -0.705 z-score in test [3]; -0.986 z-score in test [4]; -0.986 z-score in [5]; -1.19 z-score in test [6]. The binding signal is -1.04 z-score in test [7], -1.59 z-score in [8] and -0.988 z-score in [9].
Consider CAATAATCCCT, for which the binding signal in test [1] is -0.146 z-score; in test [2], 0.635 z-score; in test [3] it was 0.735 z-score; in [4], 0.226 z-score; in test [5], 0.493 z-score; in [6], 0.496 z-score. The binding signal in test [7] was 0.698 z-score; in [8], 0.212 z-score; in test [9], 0.284 z-score.
In the case of AAAAGGTCCCC, the binding signal in [1] amounted to 0.121 z-score; in test [2], 0.934 z-score; in test [3] it was 0.86 z-score; in test [4], 0.799 z-score; in test [5] it was 0.753 z-score; in [6] it was 1.08 z-score. Also, the binding signal amounted to 0.995 z-score in test [7], 0.454 z-score in [8] and 0.594 z-score in [9].
AAATTTGCCCT: the binding signal is 0.9 z-score in [1]; -0.198 z-score in [2]; -0.202 z-score in test [3]; 0.0394 z-score in [4]; -0.125 z-score in [5]; -0.452 z-score in test [6]. Also, the binding signal is -0.337 z-score in [7], 0.26 z-score in test [8] and 0.00992 z-score in [9].
Regarding GGAATTACCCC, the binding signal in [1] is 2.91 z-score; in test [2], 0.961 z-score; in test [3] it was 1.76 z-score; in test [4] it was 1.92 z-score; in [5], 2.08 z-score; in test [6], 1.18 z-score. Further, the results for the binding signal in test [7], in test [8] and in test [9] were 1.85 z-score, 1.44 z-score and 2.35 z-score, respectively.
In the case of CAGGTACCCCT, the binding signal in test [1] is -0.0502 z-score; in test [2] it was 0.353 z-score; in [3], 0.356 z-score; in test [4], 0.304 z-score; in test [5], 0.796 z-score; in test [6], 0.548 z-score. For the same sequence, the binding signal in [7] is 1.06 z-score; in test [8], 0.193 z-score; in test [9], 0.274 z-score.
As for CGAGAAATCCC, the binding signal worked out at 1.4 z-score in test [1]; 0.819 z-score in test [2]; 0.839 z-score in test [3]; 0.872 z-score in [4]; 0.718 z-score in [5]; 0.773 z-score in [6]. In addition, the binding signal is 0.543 z-score in test [7], 0.883 z-score in test [8] and 0.451 z-score in test [9].
